Inconclusive results are not listed. Activity calls are given as the source filed them. Rule for the calls: active = hit-call score of the fitted dose curve at least 0.9, where 1 is the maximum; inconclusive = response in the unintended direction; inactive = score below 0.9.

Read-out in this experiment: Cytochrome P450 2B6 (Homo sapiens) (UniProt P20813)
Kind of experiment: CLD_CYP2B6_48hr: CellzDirect (CLD) Gene Expression Assay for xenobiotic metabolism (CYP2B6) at 48 hours (AID 2283699).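 Note: actives raise transcript level above DMSO so potency reflects induction.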 As for the experimental part:
CLD_48hr is a cell-based, multiplexed-readout assay that uses hepatocyte, a human liver primary cell, with measurements taken at 48 hours after chemical dosing in a 96-well plate.CLD_CYP2B6_48hr is one of 16 assay component(s) measured or calculated from the CLD_48hr assay. It is designed to make measurements of mRNA induction, a form of inducible reporter, as detected with chemiluminescence signals by Quantitative Nuclease Protection Assay (qNPA) technology.Data from the assay component CLD_CYP2B6_48hr was analyzed at the endpoint, CLD_CYP2B6_48hr, in the positive analysis fitting direction relative to DMSO as the negative control and baseline of activity. Using a type of inducible reporter, gain-of-signal activity can be used to understand changes in the reporter gene as they relate to the gene CYP2B6. Furthermore, this assay endpoint can be referred to as a primary readout. To generalize the intended target to other relatable targets, this assay endpoint is annotated to the cyp intended target family, where subfamily is xenobiotic metabolism.
Human hepatocyte cultures were treated daily for two consecutive days with fresh dosing solutions containing appropriate concentrations of the 320 ToxCast chemicals (chemical identities were blinded to CellzDirect and other ToxCast collaborators), vehicle control (0.2% DMSO), and positive control inducers as summarized in Table 1. Due to the large number of treatment groups and chemicals examined, the ToxCast chemicals were divided into two groups (spanning two independent cultures of hepatocytes from separate donor preparations (Hu778: ToxCast plates 1 and 2; Hu776: ToxCast plates 3 and 4). Each preparation of human hepatocyte cultures was treated with respective vehicle control, medium only control, set of six positive controls/reference chemicals for the five hepatic receptor pathways, and a subset of eight of the ToxCast chemicals (indoxacarb, pyrithiobac-sodium, norflurazon, cyhalofop-butyl, methomyl, thiram, acetochlor, and propiconazole). These replicate data, coupled with internal replicates designed within the blinded ToxCast chemical library, provided additional data to evaluate interindividual differences between hepatocyte preparations and their potential impact on chemical profiles.Cell morphology and integrity were evaluated using phase-contrast microscopy as an indicator of hepatocyte cell health (Tyson & Green, 1987). Cultures for each treatment group (i.e., media, vehicle [0.2% DMSO], positive control inducers [multiple concentrations], and the ToxCast chemicals [multiple concentrations]) were observed and cell morphology was assessed relative to vehicle control cultures at each harvest time point (0, 6, 24, or 48 h). […] Images were evaluated at the conclusion of the study to assess changes in cell integrity and account for the effects of chemical exposure on uncharacteristic changes in concentration-dependent gene expression profiles. The results from these determinations of apparent cytotoxicity were annotated (yes/no) alongside the corresponding qNPA data for reference.At the conclusion of each treatment period, hepatocyte cultures (96-well) were washed with 1 volume of HBSS, lysed by addition of 25 ul ArrayPlate lysis buffer (HTG, Tucson, AZ), and 70 ul/well of Denaturation Oil, denatured by incubation at 95C for 10 min, and frozen at approximately -70C until analysis by nuclease protection assay (qNPA) (Roberts et al., 2007). For qNPA analysis, cell lysates were thawed at 50C for approximately 30 min, qNPA probes were added, and samples were incubated at 95C for 10 min to begin the detection process by denaturing the target RNA, dissociating the duplexes and secondary structure hybridization. At the conclusion of the hybridization period, S1 nuclease reagent was added to each sample to digest all nonprotected nucleotides at 50C for 60-90 min. […]
As for `CC(C1CC1)C(O)(Cn1cncn1)c1ccc(Cl)cc1` (stereo not given), the AC50 is 2.42 µM (active).

For the compound `O=C(O)c1cc(Oc2ccc(C(F)(F)F)cc2Cl)ccc1[N+](=O)[O-]`, the call was inactive.

For `CCCCSP(=O)(SCCCC)SCCCC`, the AC50 was 4.3 µM (active).

As for `CCCOCC(=Nc1ccc(Cl)cc1C(F)(F)F)n1ccnc1`, the result was inactive. On the same count and under the same terms, the result for `O=[N+]([O-])c1cc(C(F)(F)F)c(Cl)c([N+](=O)[O-])c1Nc1ncc(C(F)(F)F)cc1Cl` reads “inactive”. For `C#CCC1=C(C)C(OC(=O)C2C(C=C(C)C)C2(C)C)CC1=O` (stereo not given), the AC50 is 4.91 µM (active).

In the case of `Nc1c(Cl)cc([N+](=O)[O-])cc1Cl`, the AC50 is 6.25 µM (active). On the same count and under the same terms, the value for `CCCCN(CC)c1c([N+](=O)[O-])cc(C(F)(F)F)cc1[N+](=O)[O-]` was 4.17 µM (active). On the same count and under the same terms, the result for `CCOP(=O)(SC(C)CC)N1CCSC1=O` (stereo not given) reads 2.05 µM (active). In the case of `COc1cccc(C(=O)NN(C(=O)c2cc(C)cc(C)c2)C(C)(C)C)c1C`, the outcome was inactive. As to `CON=C(C(=O)OC)c1ccccc1CON=C(C)c1cccc(C(F)(F)F)c1`, the compound was classed as inactive. In the case of `CCOP(=O)(OCC)Oc1cc(C)nc(C(C)C)n1`, the AC50 is 5.53 µM (active).

Consider `CCC(CC)Nc1c([N+](=O)[O-])cc(C)c(C)c1[N+](=O)[O-]`, for which the AC50 was 6.23 µM (active). `CCCCOC(=O)c1ccccc1C(=O)O`: the call was inactive. Consider `COc1cc(OC)nc(Sc2cccc(Cl)c2C(=O)O)n1`, for which the compound was classed as inactive.

With `CCNc1nc(Cl)nc(NC(C)(C)C#N)n1`, the AC50 is 3.45 µM (active). On the same count and under the same terms, the value for `CC(C)N(C(=O)SCC(Cl)=C(Cl)Cl)C(C)C` was 3.91 µM (active); that for `Cc1cc(C2CC2)nc(Nc2ccccc2)n1` was 1.09 µM (active); that for `CCOP(=S)(OCC)Oc1cc(C)nc(C(C)C)n1` was 1.89 µM (active). The same measure, in the same setting: the result for `CSc1nc(NC(C)C)nc(NC(C)C)n1` reads 3.24 µM (active).

As for `CN(C)C(=O)Nc1cccc(C(F)(F)F)c1`, the concentration at half-maximal activity (AC50) is 3.69 µM (active).

Turning to `CN(C)NC(=O)CCC(=O)O`, the result was inactive. As to `CNC(=O)Oc1cccc2c1OC(C)(C)O2`, the AC50 was 3.08 µM (active). Turning to `C#CC(C)(C)NC(=O)c1cc(Cl)cc(Cl)c1`, the half-maximal activity concentration (AC50) is 3.69 µM (active). Regarding `C[N+]1(C)CCCCC1`, the call was inactive. In the case of `CCc1cccc(CC)c1N(COC)C(=O)CCl`, the AC50 was 3.01 µM (active).

Regarding `CCCSP(=O)(OCC)Oc1ccc(Br)cc1Cl` (stereo not given), the AC50 was 3.63 µM (active). Take `CCOP(=S)(OCC)SCCSCC`: the AC50 was 1.68 µM (active).

Regarding `CCc1cccc(C)c1N(C(=O)CCl)C(C)COC` (stereo not given), the AC50 is 0.969 µM (active). Take `C=C(C)[C@H]1Cc2c(ccc3c2O[C@@H]2COc4cc(OC)c(OC)cc4[C@@H]2C3=O)O1`: the compound was called inactive. The same measure, in the same setting: the result for `CCC(=NOC/C=C/Cl)C1=C(O)CC(C2CCOCC2)CC1=O` (stereo not given) reads “inactive”. The same measure, in the same setting: the value for `CN1COCN(Cc2cnc(Cl)s2)C1=N[N+](=O)[O-]` was “inactive”. Take `C[Si](Cn1cncn1)(c1ccc(F)cc1)c1ccc(F)cc1`: the AC50 is 0.051 µM (active). Same read-out and setting: the result for `FC(F)C(F)(F)OCC(Cn1cncn1)c1ccc(Cl)cc1Cl` (stereo not given) reads 0.321 µM (active).

In the case of `CCOP(=S)(OCC)Oc1ccc([N+](=O)[O-])cc1`, the concentration at half-maximal activity (AC50) was 1.13 µM (active). In the case of `COP(=O)(NC(C)=O)SC` (stereo not given), the compound was classed as inactive. As to `CCCSP(=O)(OCC)SCCC`, the AC50 is 3.82 µM (active). Take `CN(C)[C@@H]1C(=O)C(C(N)=O)=C(O)[C@@]2(O)C(=O)C3=C(O)c4c(O)cccc4[C@@](C)(O)[C@H]3[C@H](O)[C@@H]12`: the compound was called inactive. With `COc1ccc(C(=CC(=O)N2CCOCC2)c2ccc(Cl)cc2)cc1OC`, the AC50 was 3.59 µM (active). As for `CCCCOC(=O)[C@@H](C)Oc1ccc(Oc2ccc(C#N)cc2F)cc1`, the call was inactive.

In general, AC50 refers to the midpoint of the concentration-response curve, whichever way the signal moves.

(Values after PubChem BioAssay (EPA / NIEHS).)
